In this assay the test system is VDR:RXRa (NR concentration 270 nM, RXRa partner concentration 90 nM). Briefly: PBM binding z-score (relative to random genomic background probes); higher = stronger binding; sequences stand for … in GC…GCGATTGACAGCGTAGAATGAAGG
The procedure:
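Protein-binding microarray (Agilent 4x180K custom design, double-stranded 60-nt probes: 5' GC cap, 34-nt variable region, 24-nt constant primer region; full probe sequence given). Purified or IVT nuclear receptor:RXRα heterodimers (3:1 NR:RXRα, mostly 270:90 nM) or homodimers were incubated for 1 h in PBS with 2% milk and no ligand, then detected with Alexa488 antibodies. Fluorescence from o1-orientation probes (~5 replicates averaged) was converted to z-scores against 500 random hg19 background probes. Variable regions are seed direct-repeat (DR0–DR5) sites, all their single-nucleotide variants and half-site ablations.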
As for TTACCAAGGTGCAAGGTCGTTGATGCACGCCTTG, the PBM binding z-score was 1.92.

For TCTTGTAGATCAAACAGGTTAAGAAAGCCTGAGT, the PBM binding z-score was found to be 0.979.

As to CAAACTAGGTCAAGACGTCAAAGTCCGCTTCCCG, the PBM binding z-score is 1.62.

Regarding TCTGCCAGGTCAGTTGGTCAGCTAACGAGCTGCC, the PBM binding z-score was found to be 0.52.

On to CGTCCAAGGTCATAGTAGGTCAGTGAAGACAGAT, for which the PBM binding z-score was found to be 5.64.

ATATGTAGGTTAGCTGGGGTCATTCAAACTAGGC had a PBM binding z-score of 6.37.

On to TCTAGCTGGCCAGAGGGTCACTCAAGAGGTACGG, for which the PBM binding z-score is 1.44.

In the case of CGAACTAGGTAAGAACAGGACAGTGAAGGATGAT, the PBM binding z-score is -0.253.

Turning to ACTATTAGTTGACATAGGGCAACCGATACGACGC, the PBM binding z-score turned out to be 0.569.

Take CCTACTGGGCAAAGGTCATTGATCAGTCAAAGCA: the PBM binding z-score worked out at 4.36.

As for TCTAGCAGGCCAGAGGGGCACTCAAGAGGTACGG, the PBM binding z-score was -0.288.

Regarding ACTAGCAGGCCAAGTTTGGGTCACTCCAACAAAG, the PBM binding z-score turned out to be 0.642.

As to CGTCCAAGGTCAGAGAGGTCTGTGAATGCCGAGT, the PBM binding z-score came to 4.72.

CCTTACGGTTCACGAGGTTATAGCACGACGAGCG showed a PBM binding z-score of 4.12.

Consider ATTTCTAGGTAAGACTCAGTTCAGTGAAGAACGC, for which the PBM binding z-score turned out to be 1.6.

As for CGAACTAGGTCAGAAGAGGACAGTGAAGGATGAT, the PBM binding z-score came out at 1.69.

The sequence CGAAATAGGTCAAGGACAGTGAATCTCCGCACGC gave a PBM binding z-score of 2.46.

For CCTACTGGGCCAAATGTCATTGATTCCAATGCTC, the PBM binding z-score is 0.0339.

Take ACTATTAGTTAACTTAGGGCAACCGATACGACGC: the PBM binding z-score worked out at 0.299.

On to TCTATTAGTTGATTTGGGCAACCGAAACAGCGGA, for which the PBM binding z-score is 0.688.

In the case of TCGAGTAGGTTACCAATGTGGCATTCAGCTTTCT, the PBM binding z-score was -0.0444.

CTCGAAAGGTCGTACTCAGGTGAGTATACCAAAC came in with a PBM binding z-score of 3.52.

ACTAGTTGGTCAGCTGAGGACACACACAATTCGG returned a PBM binding z-score of 0.506.

The sequence CCTACGGGGCCATTCAGAGGTCATTGATCATATG showed a PBM binding z-score of 5.2.

For the sequence TCTCGGAGGACACGAGGGTCAGAGCTTTCCAGAG, the PBM binding z-score amounted to 1.7.

On to TCTTTTAGATCAGCAGGTTAAGAAAGCTGGCCAA, for which the PBM binding z-score was 0.691.

For TGTCATAGTTCAAAGGTAACGTAAGTATCCACAC, the PBM binding z-score was found to be 2.96.

In turn, TCTATTAGTTGATTAGGGCAACCGGAACAGCGGA yielded a PBM binding z-score of 0.629.

The sequence ACTATTAGGTGAGACGAGGGCAACCGATAGGTTG yielded a PBM binding z-score of 1.77.

GGAACGAGGGCATTCGAGGTGATAGCATGGCGAT showed a PBM binding z-score of 2.4.

On to ATCTCTATGTAAGACTCAGTTCAGTGAAGAACGC, for which the PBM binding z-score came to 0.971.

GCTTACGGGTCAAAGGTGATAGCATGAATAGAAT came in with a PBM binding z-score of 4.42.

CCTTACGGGTCATTCCAGGTTATAGCATCGGAGT: the PBM binding z-score worked out at 4.87.

GATACAGGGTCAGCTAGATGCCAGAGTATGGAAA: the PBM binding z-score came out at 2.58.

Regarding ATCGAAAGGACGAGGTGAGTATAGAGAAAGGGAA, the PBM binding z-score was -0.203.

Sequence TTACCACGGTGAGCTGAGGTCGTTGATCCAACTC had a PBM binding z-score of 1.57.

The sequence ATCTCTAGGTAAAGATAGTTCAGTGCATGCAAAT yielded a PBM binding z-score of 0.777.

GGAATGAGGGCAAGTTGATAGCAGAGTTTGATGG: the PBM binding z-score was 1.18.

On to ATCGAAAGGACGACGAGGTGAGTATACACCGTTT, for which the PBM binding z-score was 0.0992.

Regarding CCTCGGACGACAGAAGGTCAGAGCTGTCCGCTTT, the PBM binding z-score worked out at 0.84.

For the origin of these results see the supplement of paper PMC6555819.
